The structures appear in SMILES notation. About 83,000 compounds went through this panel and 20% of them were active in at least one assay; those are over-represented in the sample as a whole.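 Values shown are percent growth following 48 h exposure of cells in 96-well plates to a single concentration of compound; below 10 was considered active.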 Unmarked numbers belong to inactive results. The source made the active and inactive calls.

This test has as its system UACC-62 melanoma. As to the kind of experiment: NCI-60 one-dose screen, 48 h (100 = growth as untreated, 0 = no growth, -100 = all killed). The conditions noted are these: 10 µM unless noted.
Regarding `O=C1C(Cl)=C(NCCCCCCNC2=C(Cl)C(=O)c3ccccc3C2=O)C(=O)c2ccccc21`, the growth was 83.5%.
Then `CCCC/C=C/[C@@H]1C[C@H]1CCO`, with 92.4%.
On to `C=C(C)[C@@H]1CC[C@]2(CO)CC[C@]3(C)[C@H](CC[C@@H]4[C@@]5(C)CC[C@H](NCO)C(C)(C)[C@@H]5CC[C@]43C)[C@@H]12`, for which the growth was 83.6%.
For `Cc1cccc(/C=C/c2c(C(=O)/C=C/c3ccccc3)c(C)nc3ccccc23)c1`, the growth is -67.3% (active).
On to `Cc1ccc(-c2nc(N3CCCNCC3)c3oc(-c4ccc(C)cc4)nc3n2)cc1`, for which the growth is 92%.
On to `Cc1sc2nc(NCCc3c[nH]c4ccc(Cl)cc34)[nH]c(=O)c2c1C`, for which the growth is 42.3%.
`COc1ccc(OC)c(Nc2nnc(-c3ccc(O)c(OC)c3)o2)c1`: the growth was 96.7%.
Regarding `COc1ccccc1NC(=O)N=Nc1c(O)[nH]c2ccccc12`, the growth was 79.2%.
With `Nc1nc2ccccc2c2c1S(=O)(=O)c1ccc(Cl)cc1C2=O`, the growth was 24.7%.
As to `Nc1n[nH]c2cccc(C#Cc3cccc(C(=O)Nc4cc(C(F)(F)F)cc(C(F)(F)F)c4)c3)c12`, the growth is 50%.
On to `CS(=O)(=O)Nc1cc(-c2ccc3ncnc(Nc4ccc5c(cnn5Cc5ccc(F)cc5)c4)c3c2)cnc1Cl`, for which the growth is 21%.
For the compound `Fc1cc2c(cc1Cl)N(c1ncnc3ccc(-c4ccc5n[nH]nc5c4)cc13)CC2`, the growth was 78.7%.
With `CCN1C(=S)N(c2ccccc2)C2NC(=S)N(/N=C/C=C/c3ccccc3OC)C21` (stereo unspecified), the growth is 25.7%.
Then `O=c1c2cccc3c(N4CCCC4)ccc(c32)c2nc3ccccc3n12`, with 62.6%; and `OB1OCc2cc(/C=C/c3cccc(C(F)(F)F)c3)ccc21`, with 19.9%.
For `O=C(/C=C/c1ccccc1)Nc1ncc(Cc2ccccc2Cl)s1`, the growth is 34.1%.
Take `CN(C)CCNC(=O)c1ccc(-c2nc3ccc4[nH]ncc4c3c3c2C2CCC3C2)cc1` (stereo unspecified): the growth was 31.3%.
For the compound `COC12C=C/C(=C(/C(=O)OCc3ccncc3)C(=O)CCCCCCCCC3(OC)C=C/C(=C(/C(=O)OCc4ccncc4)C(=O)CCCCCCCC1)O3)O2`, the growth was -63% (active).
As for `O=C(/C=C/c1cccc(Cl)c1)c1cccc(OCCCOc2cccc(C(=O)/C=C/c3cccc(Cl)c3)c2)c1`, the growth was 80.6%.
The value for `CCn1c(SCC(=O)N/N=C(\C)c2ccc(Cl)cc2)nc2c1c(=O)n(C)c(=O)n2C` was 95.2%; that for `Cc1ccc(C[P+](c2ccccc2)(c2ccccc2)c2ccccc2)cc1` was 6.79% (active); that for `Clc1ccc2c(NC3CCC(N4CCOCC4)CC3)ccnc2c1` (stereo unspecified) was 77.4%.
On to `Cc1ccc(C2=Nc3c(N)ncnc3NC(c3cccc(Nc4ccnc5cc(C(F)(F)F)ccc45)c3)C2)cc1` (stereo unspecified), for which the growth is 48.7%.
Then `COc1ccc(-c2noc(C(=O)O)c2-c2cc(OC)c(OC)c(OC)c2)cc1`, with 24.2%; and `CCOC(=O)c1nn(-c2ccc(S(N)(=O)=O)cc2)c2nc(C)cc(=O)n12`, with 99.6%.
The value for `CCSC(SCC)c1ccc(Cl)cc1` was 98.6%; that for `CSc1nc2ccccc2cc1/C=C1/C=C(c2ccccc2)NC1=O` was 64%; that for `COC1/C=C/OC2(C)Oc3c(C)c(O)c4c(O)c(c(/C=N/Nc5ccc([N+](=O)[O-])cc5[N+](=O)[O-])c(O)c4c3C2=O)NC(=O)C(C)=C/C=C/C(C)C(O)C(C)C(O)C(C)C(OC(C)=O)C1C` (stereo unspecified) was -41.3% (active).
Take `O=C1C(Cl)=C(Nc2ccc(S(=O)(=O)N3CCOCC3)cc2)C(=O)c2ccccc21`: the growth was 29.7%.
Consider `c1csc(-c2ccc(CNc3c4ccccc4nc4ccccc34)cc2)c1`, for which the growth is 64.5%.
Regarding `Nc1ncc(-c2ccc3ncnc(Nc4cccc(Cl)c4)c3c2)cn1`, the growth was 50.6%.
Then `CCOC(=O)C#Cc1c(C(=O)OCC)nnn1Cc1ccc([N+](=O)[O-])cc1`, with 76%; and `O=C(CSc1nc2ccc([N+](=O)[O-])cc2[nH]1)Nc1ccc([N+](=O)[O-])cc1`, with 2.77% (active); and `CC(C)(Sc1cc(C(C)(C)C)c(OC(=O)CCCC(=O)O)c(C(C)(C)C)c1)Sc1cc(C(C)(C)C)c(OC(=O)CCCC(=O)O)c(C(C)(C)C)c1`, with -19.7% (active).
Consider `O=C(N(c1ccccc1)c1ccccc1)n1cc(I)c2nc(Cl)nc(Cl)c21`, for which the growth is 37.2%.
The value for `NC(=O)CSc1oc(-c2ccccc2)nc1S(=O)(=O)c1ccc(Br)cc1` was 49.5%.
